In ChEMBL document CHEMBL4513146, “CO-ADD screening of Karazin Kharkiv National University (Ukraine) compounds”:
Entries with a potency or affinity are not part of this list.

These molecules were tested on Staphylococcus aureus. Conditions: Concentration 32 ug.mL-1;; ASSAY_TEST Inhibition of Bacterial Growth; detection method Absorption (OD600); MEDIA CAMHB; plate type 384well; NBS; CORNING #3640; time 18 hr.
Work on `CCc1nnc2c(S(=O)(=O)N(Cc3cc(F)cc(F)c3)c3ccc(F)cc3)cccn12` yielded an Inhibition of -5.33%. Work on `COc1ccc(NC(=O)Cn2nc3c(N4CCCC4)nccn3c2=O)cc1` yielded an Inhibition of 5.17%. Work on `O=C(CSc1nnc2c(=O)n(-c3ccccc3)ccn12)Nc1cccc(F)c1` yielded an Inhibition of 13%. Molecule `CSc1ccc(-c2noc(Cn3nc4ccc(-c5ccccc5)nn4c3=O)n2)cc1` has an Inhibition of 3.45%. In the case of `CCCc1nnc2c(=O)n(CC(=O)Nc3ccc(C#N)cc3)c3ccccc3n12`, the Inhibition is reported as 8.01%. `Cc1ccc(Oc2nccn3c(=O)n(CC(=O)Nc4ccc(F)cc4F)nc23)cc1` was tested, and the Inhibition was 19.59%. Molecule `O=C(Cn1nc2ccc(SCc3ccc(Cl)cc3)nn2c1=O)Nc1ccccc1` has an Inhibition of 5.05%. Work on `Cc1ccc(-c2nc(CSc3nc4ccccc4n4c(C(C)C)nnc34)c(C)o2)cc1` yielded an Inhibition of -8.56%. `CCC(Sc1nnc2c(=O)n(-c3cccc(OC)c3)ccn12)C(=O)Nc1ccccc1C` (stereo not drawn) was tested, and the Inhibition was -3.13%. Work on `COc1cccc(CN(c2ccc(Cl)cc2)S(=O)(=O)c2ccc3nncn3c2)c1` yielded an Inhibition of -6.52%. `Cc1ccc(NC(=O)Cn2c(=O)c3nnc(C(C)C)n3c3ccccc32)cc1C` gave an Inhibition of 7.95%. In the case of `CC(C)c1ccc(NC(=O)Cn2nc3c(Sc4ccccc4)nccn3c2=O)cc1`, the Inhibition is reported as -14.37%. `Cc1cc(Br)ccc1NC(=O)Cn1nc2c(Sc3ccccc3)nccn2c1=O` showed an Inhibition of 4.58%. `COc1cccc(-n2ccn3c(SCC(=O)c4ccc(F)cc4)nnc3c2=O)c1` gave an Inhibition of 13.82%. In the case of `COc1ccc(NC(=O)Cn2nc3ccc(SC(C)C)nn3c2=O)cc1OC`, the Inhibition is reported as -2.31%. Molecule `Cc1cccc(N(Cc2cccc(Cl)c2)S(=O)(=O)c2cccn3c(C)nnc23)c1` has an Inhibition of 2.81%. Work on `CCOc1ccc(-n2ccn3c(SCC(=O)Nc4cc(F)ccc4F)nnc3c2=O)cc1` yielded an Inhibition of -3.91%. In the case of `COc1ccccc1-n1ccn2c(SCc3ccccc3C)nnc2c1=O`, the Inhibition is reported as 16.46%. Work on `O=C(Cn1nc2c3cc(-c4ccc(Cl)cc4)nn3ccn2c1=O)NCc1ccccc1` yielded an Inhibition of 12.1%. With `O=C(Cn1nc2c(Oc3ccccc3)nccn2c1=O)Nc1ccc2c(c1)OCO2` the Inhibition was 2.59%. Molecule `COc1ccc(NC(=O)Cn2nc3c(N4CCCC(C)C4)nccn3c2=O)cc1OC` (stereo not drawn) has an Inhibition of -18.12%. `Cc1ccc(Oc2nccn3c(=O)n(CC(=O)NCc4cccs4)nc23)cc1` gave an Inhibition of 11.07%. With `CCN(C(=O)Cn1nc2cc(C)nc(Nc3ccc(C)c(F)c3)n2c1=O)c1ccccc1` the Inhibition was 15.67%. Molecule `O=C(Cn1nc2c3cc(-c4ccc(F)cc4)nn3ccn2c1=O)Nc1ccc2c(c1)OCCO2` has an Inhibition of 10.64%. `O=C(CCc1nnc2c(N3CCCCC3)nc3ccccc3n12)NCc1ccccc1Cl` showed an Inhibition of 7.81%. With `C=Cc1ccc(Cn2nc3c(=O)n(-c4cccc(Cl)c4C)ccn3c2=O)cc1` the Inhibition was -2.71%. Molecule `CCc1ccc(N(Cc2ccccc2)S(=O)(=O)c2cccn3c(CC)nnc23)cc1` has an Inhibition of 13.69%. `O=C(Cn1nc2c(Sc3cccc(F)c3)nccn2c1=O)Nc1cccc(Br)c1` gave an Inhibition of 3.89%. With `COc1ccc(NC(=O)c2ccc3nn(CC(=O)Nc4ccc5c(c4)OCCO5)c(=O)n3c2)cc1` the Inhibition was 0.27%. `Cc1ccc(CNC(=O)CSc2nnc3c4cc(-c5ccc(F)cc5)nn4ccn23)cc1` was tested, and the Inhibition was 12.38%. Work on `Cc1cccc(C)c1NC(=O)CSc1nc2ccccc2n2c(C)nnc12` yielded an Inhibition of 11.69%. For `COc1cc(NC(=O)C(C)Sc2nnc3c(=O)n(-c4ccc(F)cc4)ccn23)cc(OC)c1` (stereo not drawn), the Inhibition was 6.77%. `Cc1cccc(C)c1NC(=O)CSc1nnc2ccc(C(=O)Nc3cccc(F)c3)cn12` gave an Inhibition of 12.1%. Molecule `O=C(Cn1nc2ccc(-c3ccccc3)nn2c1=O)Nc1cccc(Cl)c1` has an Inhibition of -4.62%. In the case of `COc1ccc(NC(=O)Cn2nc3c(Sc4ccccc4)nccn3c2=O)cc1OC`, the Inhibition is reported as -8.9%. `O=c1c2nn(Cc3cccc(F)c3)c(=O)n2ccn1-c1ccccc1` was tested, and the Inhibition was -1.92%. Molecule `CCc1ccc(N(Cc2ccccc2)S(=O)(=O)c2cccn3c(C)nnc23)cc1` has an Inhibition of 11.03%. Work on `Cc1ccc(C)c(S(=O)(=O)Nc2ccc3nncn3n2)c1` yielded an Inhibition of 15.24%. Work on `COc1cccc(-n2ccn3c(SCC(=O)c4c[nH]c5ccccc45)nnc3c2=O)c1` yielded an Inhibition of 3.92%.

What follows are molecules tested on Escherichia coli. Conditions: Concentration 32 ug.mL-1;; ASSAY_TEST Inhibition of Bacterial Growth; detection method Absorption (OD600); MEDIA CAMHB; plate type 384well; NBS; CORNING #3640; time 18 hr.
For `CCc1nnc2c(S(=O)(=O)N(Cc3cc(F)cc(F)c3)c3ccc(F)cc3)cccn12`, the Inhibition was -11.24%. `COc1ccc(NC(=O)Cn2nc3c(N4CCCC4)nccn3c2=O)cc1` was tested, and the Inhibition was 5.65%. Work on `O=C(CSc1nnc2c(=O)n(-c3ccccc3)ccn12)Nc1cccc(F)c1` yielded an Inhibition of -3.48%. Work on `CSc1ccc(-c2noc(Cn3nc4ccc(-c5ccccc5)nn4c3=O)n2)cc1` yielded an Inhibition of 0.55%. Molecule `CCCc1nnc2c(=O)n(CC(=O)Nc3ccc(C#N)cc3)c3ccccc3n12` has an Inhibition of -1.86%. With `Cc1ccc(Oc2nccn3c(=O)n(CC(=O)Nc4ccc(F)cc4F)nc23)cc1` the Inhibition was -0.38%. In the case of `O=C(Cn1nc2ccc(SCc3ccc(Cl)cc3)nn2c1=O)Nc1ccccc1`, the Inhibition is reported as -4.3%. In the case of `Cc1ccc(-c2nc(CSc3nc4ccccc4n4c(C(C)C)nnc34)c(C)o2)cc1`, the Inhibition is reported as -6.52%. For `CCC(Sc1nnc2c(=O)n(-c3cccc(OC)c3)ccn12)C(=O)Nc1ccccc1C` (stereo not drawn), the Inhibition was -2.17%. `COc1cccc(CN(c2ccc(Cl)cc2)S(=O)(=O)c2ccc3nncn3c2)c1` showed an Inhibition of -6.27%. `Cc1ccc(NC(=O)Cn2c(=O)c3nnc(C(C)C)n3c3ccccc32)cc1C` gave an Inhibition of 6.48%. In the case of `CC(C)c1ccc(NC(=O)Cn2nc3c(Sc4ccccc4)nccn3c2=O)cc1`, the Inhibition is reported as -14.79%. `Cc1cc(Br)ccc1NC(=O)Cn1nc2c(Sc3ccccc3)nccn2c1=O` gave an Inhibition of -5.92%. For `COc1cccc(-n2ccn3c(SCC(=O)c4ccc(F)cc4)nnc3c2=O)c1`, the Inhibition was -3.39%. With `COc1ccc(NC(=O)Cn2nc3ccc(SC(C)C)nn3c2=O)cc1OC` the Inhibition was 0.47%. With `Cc1cccc(N(Cc2cccc(Cl)c2)S(=O)(=O)c2cccn3c(C)nnc23)c1` the Inhibition was -5.89%. With `CCOc1ccc(-n2ccn3c(SCC(=O)Nc4cc(F)ccc4F)nnc3c2=O)cc1` the Inhibition was 1.2%. Molecule `COc1ccccc1-n1ccn2c(SCc3ccccc3C)nnc2c1=O` has an Inhibition of -2.58%. In the case of `O=C(Cn1nc2c3cc(-c4ccc(Cl)cc4)nn3ccn2c1=O)NCc1ccccc1`, the Inhibition is reported as 4.95%. For `O=C(Cn1nc2c(Oc3ccccc3)nccn2c1=O)Nc1ccc2c(c1)OCO2`, the Inhibition was -7.1%. `COc1ccc(NC(=O)Cn2nc3c(N4CCCC(C)C4)nccn3c2=O)cc1OC` (stereo not drawn) gave an Inhibition of -13.91%. With `Cc1ccc(Oc2nccn3c(=O)n(CC(=O)NCc4cccs4)nc23)cc1` the Inhibition was 1.37%. With `CCN(C(=O)Cn1nc2cc(C)nc(Nc3ccc(C)c(F)c3)n2c1=O)c1ccccc1` the Inhibition was -1.02%. `O=C(Cn1nc2c3cc(-c4ccc(F)cc4)nn3ccn2c1=O)Nc1ccc2c(c1)OCCO2` showed an Inhibition of 1.96%. Work on `O=C(CCc1nnc2c(N3CCCCC3)nc3ccccc3n12)NCc1ccccc1Cl` yielded an Inhibition of 4.64%. `C=Cc1ccc(Cn2nc3c(=O)n(-c4cccc(Cl)c4C)ccn3c2=O)cc1` was tested, and the Inhibition was -4.95%. `CCc1ccc(N(Cc2ccccc2)S(=O)(=O)c2cccn3c(CC)nnc23)cc1` gave an Inhibition of -0.95%. `O=C(Cn1nc2c(Sc3cccc(F)c3)nccn2c1=O)Nc1cccc(Br)c1` was tested, and the Inhibition was 0.56%. Molecule `COc1ccc(NC(=O)c2ccc3nn(CC(=O)Nc4ccc5c(c4)OCCO5)c(=O)n3c2)cc1` has an Inhibition of -8.29%. With `Cc1ccc(CNC(=O)CSc2nnc3c4cc(-c5ccc(F)cc5)nn4ccn23)cc1` the Inhibition was -2.28%. Molecule `Cc1cccc(C)c1NC(=O)CSc1nc2ccccc2n2c(C)nnc12` has an Inhibition of -4.17%. In the case of `COc1cc(NC(=O)C(C)Sc2nnc3c(=O)n(-c4ccc(F)cc4)ccn23)cc(OC)c1` (stereo not drawn), the Inhibition is reported as -6.93%. `Cc1cccc(C)c1NC(=O)CSc1nnc2ccc(C(=O)Nc3cccc(F)c3)cn12` gave an Inhibition of 2.91%. Molecule `O=C(Cn1nc2ccc(-c3ccccc3)nn2c1=O)Nc1cccc(Cl)c1` has an Inhibition of -11.73%. With `COc1ccc(NC(=O)Cn2nc3c(Sc4ccccc4)nccn3c2=O)cc1OC` the Inhibition was -5.11%. `O=c1c2nn(Cc3cccc(F)c3)c(=O)n2ccn1-c1ccccc1` was tested, and the Inhibition was -7.67%. `CCc1ccc(N(Cc2ccccc2)S(=O)(=O)c2cccn3c(C)nnc23)cc1` showed an Inhibition of -3.19%. In the case of `Cc1ccc(C)c(S(=O)(=O)Nc2ccc3nncn3n2)c1`, the Inhibition is reported as 1.21%. Work on `COc1cccc(-n2ccn3c(SCC(=O)c4c[nH]c5ccccc45)nnc3c2=O)c1` yielded an Inhibition of -5.66%.
